Bioassay records deposited in PubChem by National Center for Advancing Translational Sciences (NCATS).
An excerpt weighted towards active compounds, which were near 2.5% of everything screened.
WRN helicase inh – WRN helicase (human) inhibition; Q14191; WRN helicase unwinding, fluorescent forked duplex, kinetic; Potency, µM (doses to about 114 µM), inactives show top-dose activity change, negative = inhibition, hits mostly inhibitors; actives 0.46% (n = 360,000); also: % is scaled to controls: 0 for no effect and ±100 for the full control effect; nearly all actives have a fitted effect of over 55% in size
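Primary qHTS, 1536-well format. 20 nM WRN + compound, 15 min RT; start with 100 nM forked fluorophore/quencher duplex, 2 mM ATP (final); kinetic read ex 525/em 598 nm.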
Pol beta inh – inhibitors of human DNA polymerase beta; P06746; Potency, µM (top dose mostly 114 µM), without a hit: top-dose activity change, negative = inhibition, hits mostly inhibitors; AID 485314; actives 1.3% (n = 340,000); Pol beta primer extension/strand displacement, fluorescence kinetic; also: % is scaled to controls: 0 for no effect and ±100 for the full control effect
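Preincubation: enzyme (10 nM) with compound, 15 min, RT. Reaction: substrate added to 50 nM final. Reads: 0 and 10 min. Analysis: normalized, Hill fit.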
POLI inh – inhibitors of human DNA polymerase iota; Pol iota fluorescent replication assay, 10 min; Potency, µM (doses to about 115 µM), without a hit: top-dose activity, negative = inhibition, hits mostly inhibitors; Q9UNA4; actives 1% (n = 390,000)
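Pol iota at 10 nM preincubated 15 min with compounds at room temperature; reaction started with fluorescent substrate, 50 nM final. Fluorescence read kinetically at 0 and 10 min; buffer-only wells as negative control.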
L3MBTL1 block – L3MBTL1 (human) inhibition; actives 0.66% (n = 230,000); Potency, µM (highest dose often 57.1 µM), inactives show at the highest dose activity, negative = inhibition, actives largely listed as inhibitors; AID 485360; AlphaScreen L3MBTL1–H3K9me1 peptide binding; also: % is scaled to controls: 0 for no effect and ±100 for the full control effect; nearly all actives have a fitted effect of over 60% in size
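AlphaScreen assay: L3MBTL1 (50 nM final) was preincubated 30 min at room temperature with biotinylated H3(1-15)K9me1 peptide (75 nM final), then 30 min with library compounds; streptavidin donor and nickel chelate acceptor beads (10 ug/mL final) added, 30 min dark.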
Pol eta inh-1 – blocks human DNA polymerase eta activity; Potency, µM (doses to about 114 µM), for inactives: at the highest dose activity change, negative = inhibition, hits mostly inhibitors; actives 1.2% (n = 390,000); recombinant Pol eta, fluorescent DNA replication assay; also: % is scaled to controls: 0 for no effect and ±100 for the full control effect
Target sequence (Q9Y253 whole entry, looked up): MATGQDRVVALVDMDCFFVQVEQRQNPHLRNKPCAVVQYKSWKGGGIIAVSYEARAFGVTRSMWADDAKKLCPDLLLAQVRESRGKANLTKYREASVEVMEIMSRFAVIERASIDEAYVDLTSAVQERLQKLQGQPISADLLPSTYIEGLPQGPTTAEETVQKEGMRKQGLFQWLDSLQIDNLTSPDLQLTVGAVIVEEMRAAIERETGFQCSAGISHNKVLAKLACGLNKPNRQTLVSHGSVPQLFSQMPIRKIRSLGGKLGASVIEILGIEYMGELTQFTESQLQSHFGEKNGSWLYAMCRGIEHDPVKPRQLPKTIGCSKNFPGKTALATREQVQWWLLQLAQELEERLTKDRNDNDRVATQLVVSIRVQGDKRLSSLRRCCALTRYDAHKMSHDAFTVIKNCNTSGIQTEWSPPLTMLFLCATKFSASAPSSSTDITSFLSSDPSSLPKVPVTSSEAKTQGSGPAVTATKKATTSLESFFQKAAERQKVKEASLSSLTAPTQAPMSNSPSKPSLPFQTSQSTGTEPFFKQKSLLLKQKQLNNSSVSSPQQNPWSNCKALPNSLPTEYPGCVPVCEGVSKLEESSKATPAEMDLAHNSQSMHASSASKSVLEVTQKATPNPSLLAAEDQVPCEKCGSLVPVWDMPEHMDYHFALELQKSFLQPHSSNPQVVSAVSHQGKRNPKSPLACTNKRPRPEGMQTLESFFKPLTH
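Pol eta (10 nM) was preincubated with compounds for 15 min at room temperature, after which fluorescent replication substrate (50 nM final) was added to start the reaction. Fluorescence was read kinetically at 0 and 10 min.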
Pol kappa inh-1 – inhibitors of human DNA polymerase kappa; Potency, µM (series often up to 107 µM), without a hit: top-dose activity, negative = inhibition, actives largely listed as inhibitors; Q9UBT6; purified Pol kappa, fluorescent DNA synthesis assay, 10 min; AID 588579; actives 0.53% (n = 400,000); also: % is scaled to controls: 0 for no effect and ±100 for the full control effect
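Here, compound and 10 nM enzyme are combined for 15 min at room temperature; adding 50 nM substrate (final) starts DNA synthesis, tracked by fluorescence at 0 and 10 min against buffer-only wells.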
TbPGK inh – blocks T. brucei phosphoglycerate kinase. shares compounds with Pol kappa inh-1. TbPGK coupled GAPDH assay, Kinase-Glo luminescence. Potency, µM (highest dose often 57.5 µM), for inactives: at the top dose activity change, negative = inhibition, hits mostly inhibitors. actives 79% (n = 500). AID 686980; also: % is scaled to controls: 0 for no effect and ±100 for the full control effect; nearly all actives have a fitted effect of over 65% in size
Pol iota confirm – Confirm cherry-picked inhibitors of human polymerase iota; shares compounds with Pol kappa inh-1; Pol iota primer extension, TAMRA/BHQ fluorescence; Potency, µM, usual class: inhibitors; actives 77% (n = 1,500)
Pol kappa inh-2 – confirmation of human DNA polymerase kappa inhibitors. shares compounds with Pol eta inh-1. actives 76% (n = 920). Potency, µM, most hits filed as inhibitors. purified Pol-kappa, fluorescent strand-displacement substrate
Pol eta inh-2 – Pol eta (human) inhibition, cherry-pick confirmation | shares compounds with Pol eta inh-1 | Pol eta primer extension, TAMRA/BHQ fluorescence, 10 min | Potency, µM, actives largely listed as inhibitors | actives 64% (n = 2,600)
The depositor's hits bear a star; ? = inconclusive; . = no result shown; [ ] = dose if it differs, or a comment. Calls follow the shape of the dose curve; as a rule, active = well fitted curve in the direction sought with a large enough effect; inconclusive = small, poorly fitted or top-dose-only effect, or another doubt; inactive = no such curve, though single readings can be large; an effect the other way counts as inactive or inconclusive. Potency is read from the fitted curve at half-maximal effect.

SMILES | WRN helicase inh | Pol beta inh | POLI inh | L3MBTL1 block | Pol eta inh-1 | Pol kappa inh-1 | Pol iota confirm | Pol eta inh-2 | others
C=CC1=C(C(=O)O)N2C(=O)[C@@H](NC(=O)/C(=N\O)c3csc(N)n3)[C@H]2SC1 (stereo in doubt) | -17% | . | ? | . | ? | ? | . | ?
Cc1ccc2nc(/C(C#N)=C/c3cccc(Br)c3)[nH]c2c1 | . | 22µM* | ? | . | 56µM* | -19% | 42* | 60* | Pol kappa inh-2=17*
Cc1nn(C)c2c1c(-c1ccccc1)cc(=O)n2CC(=O)NC(C)c1ccccc1 (stereo not given) | . | 14µM* | ? | . | 25µM* | ? | 34* | 27* | Pol kappa inh-2=17*
Cc1ccc(C(=O)O)cc1-c1ccc(/C=C2/NC(=O)N(c3ccccc3)C2=O)o1 | 40µM* | 5.6µM* | 14µM* | . | 2.8µM* | 22µM* | 19* | 30* | Pol kappa inh-2=19*
O=C(NCCc1cscn1)C1CCC(=O)N(Cc2ccc(Cl)cc2)C1 (stereo not given) | -13% | 3% | 29% | . | -18% | -4% | . | .
NS(=O)(=O)c1ccc(CCNC(=O)COC(=O)c2ccc([N+](=O)[O-])o2)cc1 | -5% | . | 35µM* | ? | ? | -36% | 84* | ?
O=C(CCS(=O)(=O)c1ccc(Br)cc1)NCCc1ccccc1 | ? | ? | 50µM* | . | 20µM* | ? | ? | 48* | Pol kappa inh-2=17*
COc1cc(/C=C(\C#N)C(=O)c2ccc(O)c(O)c2)cc(I)c1O | 1.2µM* | 0.6µM* | 0.89µM* | 0.32µM* | 0.89µM* | 0.42µM* | 6.7* | 5.4* | TbPGK inh=3.7µM*;Pol kappa inh-2=2.4*
CC(C)c1nc(SCC(=O)Nc2nccs2)c2ccccc2n1 | ? | 25µM* | ? | . | 32µM* | -24% | 53* | 76*
O=C1NN(c2ccccc2)C(=O)/C1=C/c1ccc(Sc2cccc3ccccc23)o1 | ? | 20µM* | 11µM* | ? | 28µM* | ? | 75* | 30*
CCC(C)(C)C1CCc2c(sc(NC(=O)c3ccccc3C(=O)O)c2C#N)C1 (stereo not given) | -35% | -34% | 26% | -29% | ? | -33% | . | . | Pol kappa inh-2=?
O=C(/C=C/c1ccccc1)NCCc1ccccc1 | -11% | 25µM* | ? | . | 20µM* | ? | ? | 67* | TbPGK inh=21µM*
COc1ccc(-c2oc3ncnc(NCCCN(C)C)c3c2-c2ccc(OC)cc2)cc1 | -12%[11.6 µM] | ? | 0% | . | -13% | -5%[60.1 µM] | . | .
Cc1ccccc1NC(=O)CN1C(=O)S/C(=C\c2ccc(-c3cc(C(=O)O)ccc3C)o2)C1=O | ? | 32µM* | 8.9µM* | ? | ? | ? | 27* | 27* | Pol kappa inh-2=8.4*
COC(=O)c1ccc(N2NC(=O)/C(=C/c3ccc(OC)c(OC)c3)C2=O)cc1 | -24%[11.6 µM] | 5% | ? | -6% | 8% | -10% | . | .
O=c1[nH]c(/C=C\c2cccnc2)c([N+](=O)[O-])c(=O)[nH]1 | -22% | -8% | 22% | . | -5% | -2% | . | .
CC(=O)c1ccc(NC(=O)CSc2nnc3c(n2)[nH]c2ccccc23)cc1 | . | 8.9µM* | -18% | . | 45µM* | 3% | ? | ? | Pol kappa inh-2=47*
CN(C)c1ccc(N=Nc2ccccc2C(=O)OCC(=O)NC2CCCC2)cc1 | -35% | 2%[57.1 µM] | -13% | ? | -17% | -16% | . | .
Cc1ccc2nc3c(cc2c1)CN(Cc1ccco1)C(=NCC1CCCO1)S3 (stereo not given) | -1% | -3% | 8% | 5% | -6% | 1% | . | .
CCCCCNC(=O)C(c1ccncc1)n1c(=O)c(-c2ccco2)nc2ccccc21 (stereo not given) | 0% | . | . | . | . | . | . | .
Cc1nnc(C)n1/N=C/c1ccc(-c2ccccc2Cl)o1 | 11% | 60% | 129% | . | -12% | -2% | . | .
COC(=O)c1ccc(COc2ccc3c(C)c(C)c(=O)oc3c2C)o1 | -1% | 7% | 0% | 23% | -10% | -1% | . | .
CC(NC(=O)/C(=C/c1ccc(OC(F)F)cc1)c1ccccc1)c1ccccc1 (stereo not given) | 6% | -21% | 20% | 14% | -18% | -21% | . | .
Cc1ccc2nc(/C(C#N)=C/c3ccc(-c4cccc(Cl)c4)o3)[nH]c2c1 | . | ? | 79µM* | . | 89µM* | 50µM* | 19* | 67* | Pol kappa inh-2=19*
Cc1ccc(-c2cc(C(=O)N/N=C/c3ccc([N+](=O)[O-])o3)c3ccccc3n2)o1 | -14%[11.6 µM] | -9% | ? | . | 50µM* | ? | ? | 30*
SMILES | WRN helicase inh | Pol beta inh | POLI inh | L3MBTL1 block | Pol eta inh-1 | Pol kappa inh-1 | Pol iota confirm | Pol eta inh-2 | others
Cc1cccc(NC(=O)CSc2nc3c(oc4ccccc43)c(=O)n2-c2ccccc2)c1C | . | 0% | 21% | . | -11% | -20% | . | .
Cc1nc2sc3c(O)cc(=O)[nH]c3c2c(C)c1C | -16% | -8% | 3% | . | 0% | -6% | . | .
COCc1c(Br)c(C)nc(OCC(=O)N/N=C/c2ccc(C)o2)c1C#N | -1% | 17% | 0% | -8% | -17% | -1% | . | .
O=C(O)c1cccc(NC(=S)N/N=C/c2ccccc2OCc2cccc(Br)c2)c1 | ? | -19% | ? | -11% | 20µM* | -11% | ? | 48*
Cc1nnc(NC(=O)CCSCCC(=O)Nc2nnc(C)s2)s1 | 50µM* | 28µM* | 18µM* | ? | 3.2µM* | 79µM* | 42* | 27* | Pol kappa inh-2=21*
Clc1nssc1=Nc1ccccc1 | ? | -1% | 87% | . | 14% | 6% | . | .
COc1cc(CC2COC(c3ccc(O)c(OC)c3)C2COC(C)=O)ccc1O (stereo not given) | 50µM* | 6.3µM* | 10µM* | . | 3.5µM* | 22µM* | . | . | TbPGK inh=8.2µM*
O=C(CNC(=O)c1ccccc1)NCc1ccc(Cl)cc1 | -5% | 16% | 34% | -1%[11.4 µM] | -7% | -3% | . | .
O=c1[nH]c(=S)[nH]c2c1C(c1ccc(Br)cc1)c1c([nH]c(=S)[nH]c1=O)O2 | 14µM* | 13µM* | 1µM* | . | 2.2µM* | 4µM* | 2.7* | 1.7*
